# Only some compounds are listed: those with a hit (about 8% of all), similar ones and a draw of the others.
# HCV inhibitor = inhibitors of hepatitis C virus infection; Huh7.5.1 HCVcc-Cre infection, luciferase reporter, 44 h; Potency, µM (top dose mostly 41.8 µM), usual class: inhibitors; actives 3.4% (n = 340,000); AID 651820; active = well fitted inhibition curve with a large enough effect; inconclusive = small, poorly fitted or top-dose-only effect, or another doubt; inactive = no such curve, though single readings can be large or run the other way
#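 Cells seeded at 1,000/well and cultured 4 h, then compounds added followed by HCVcc-Cre virus (~0.5 moi). After 44 h further culture, luciferase substrate was added, plates held 15 min at room temperature, and luminescence read for 15 sec.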
# HCMV antiviral = human cytomegalovirus inhibition. HFF cells, HCMV-luciferase reporter, 72 h; hits give low values. activity change, negative = inhibition, % at 57.5 µM. actives 4.5% (n = 410,000). AID 1259415; in the data active = activity change below about -60%; inconclusive = no clear call, values can overlap the other calls; inactive = above about -39%
#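 Screen run at 2 compound doses on HFFs infected with reporter HCMV, MOI 1 PFU/cell. Luciferase activity from cell lysates at 72 h post infection gave inhibition relative to buffer-only and Salinomycin wells.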
# FMDV inh = antivirals against foot and mouth disease virus; FMDV antiviral cell-based qHTS; Potency, µM (titrated, usually from 57.9 µM), actives largely listed as inhibitors; actives 1.2% (n = 410,000); AID 1159524; calls by dose curve; tested in HEK293T cells; note: read-out not given here; nearly all actives have a fitted effect of over 45% in size
# MARV entry inh = inhibitors of Marburg virus binding or cell entry | AID 540276 | Potency, µM (series often up to 37.8 µM), hits mostly inhibitors | Marburg virus pseudotyped entry inhibition, cell reporter | actives 1.8% (n = 300,000); calls by dose curve; tested in HEK293 cells
# SARS PLP yeast = blocks SARS-CoV papain-like protease in a yeast assay. S. cerevisiae expressing SARS-CoV PLpro, growth rescue. Potency, µM (top dose mostly 32.9 µM), most hits filed as activators. actives 0.19% (n = 330,000); calls by dose curve; note: nearly all actives have a fitted effect of over 55% in size
# Lassa entry inh = inhibitors of Lassa virus binding or cell entry | Lassa virus pseudotype entry inhibition, cell reporter | Potency, µM (series often up to 37.9 µM), hits mostly inhibitors | actives 1.2% (n = 300,000); calls by dose curve; tested in HEK293 cells; note: nearly all actives have a fitted effect of over 50% in size
# Hits are given with their value; - = inactive; ? = inconclusive; . = not tested or not shown; ! = not confirmed by another sample; [ ] = remark or other dose.
SMILES,HCV inhibitor,HCMV antiviral,FMDV inh,MARV entry inh,SARS PLP yeast,Lassa entry inh
O=C(O)C(C(=O)/C=C/c1ccco1)=C1SCCS1,-,?,-,-,-,-
COc1ccc(C(=O)NC2CCCc3ccccc32)cc1 (centres undefined),-,-70.4,-,?,-,-
Cc1ccc(S(=O)(=O)c2nc(S(=O)(=O)c3ccc(C)cc3)c(N3CCN(CCO)CC3)s2)cc1,?,-107,-,.,-,.
Cc1ccc(C)c(NC(=S)N/N=C2\CCc3ccccc32)c1,10µM,-,-,.,-,.
CCNC(=S)N/N=C/c1ccc(C#N)cc1,?,-62,-,?,-,?
CC[n+]1c(/C=C/N(C)c2ccccc2)sc2ccc(Cl)cc21,?,-97,.,2.9µM,-,?
O=C(Nc1ccc(C(F)(F)F)cc1)C1CCCN(c2cnccn2)C1 (centres undefined),.,-,-,-,.,-
CC(=O)Oc1ccc(C(=O)Cc2ccc3ccccc3n2)c(O)c1C,?,-,-,-,-,-
Cc1cccc(Nc2ccccc2C(=O)O)c1C,-[8.37 µM],-63.0,-,-,-,?
CCC(CC)C(=O)N1CCc2cc(OC)c(OC)cc2C1COc1ccc2c(C)cc(=O)oc2c1 (centres undefined),.,-,?,-,.,-
COc1ccc(C(=O)c2oc3ccccc3c2NC(=O)c2nc(SC)ncc2Cl)cc1Cl,.,-,-,-,.,-
COc1cc(SSc2cc(OC)cc([N+](=O)[O-])c2N)c(N)c([N+](=O)[O-])c1,-,-98.2,?,.,-,.
CC(CN1CCN(CC(C)C(=O)c2ccccc2)CC1)C(=O)c1ccccc1 (centres undefined),-,-,-,-,.,?
COc1ccc(F)c(CN2CCOc3ccc(CN4CCC(O)(c5cccnc5)CC4)cc3C2)c1,.,.,-,.,.,.
COc1ccc(S(=O)(=O)N2CCCCC2)cc1NCC(=O)Nc1ccc(C)cc1,?,-,-,-,-,?
CN(C)CCN(C(=O)c1ccco1)c1nc2c(F)cc(F)cc2s1,.,-,-,.,.,-
O=C(CSc1nc2ccccc2[nH]1)Nc1ccccc1F,-,-100,.,-,-,-
O=C(Nc1ccccc1C(=O)Nc1nnc(C(F)(F)F)s1)c1ccccc1,-,-99,?,4µM,-,10µM
COC(=O)/C(=C1/Oc2cc(C)oc(=O)c2S1)C(F)(F)F,10µM,?,28µM,?,-,?
NC(=O)c1cc(-c2ccccc2)sc1NC(=O)CN1CCCCC1,12.6µM,-,-,6.31µM,-,?
O=c1[nH]c(=S)[nH]c(O)c1N=Nc1ccc(SC(F)F)cc1,-,-61.4,-,?,-,3.98µM
CCCC[C@@H]1CNCCN1CCc1cc(C(F)(F)F)cc(C(F)(F)F)c1,?,-,-,.,-,.
CSC1=C(C#N)C(=O)NC(c2ccccc2O)S1 (centres undefined),-,-,?,-,-,-
N#Cc1ccccc1Cn1cc(/C=C/[N+](=O)[O-])c2ccccc21,?,-101,14µM,?,-,23µM
N#C/C(=C\c1ccc(-c2ccc(C(=O)O)cc2)o1)C(=O)Nc1ccccc1C(=O)O,.,-,-,.,.,-
SMILES,HCV inhibitor,HCMV antiviral,FMDV inh,MARV entry inh,SARS PLP yeast,Lassa entry inh
CC(=O)OCCN(CCCn1c(-c2ccncc2)nc2ccccc21)c1nc(CN2CCCCC2)cs1,2.51µM,-,-,.,-,.
CC1CCCN(CC(O)COC(c2ccccc2)c2ccccc2)C1 (centres undefined),?,-,-,3.98µM,-,?
Cc1nn(-c2ccccc2)c(C)c1NC(=O)COc1ccc(F)cc1Cl,?,?,20µM,?,-,-
CCOc1ccc2ncc3c(-c4ccc(C)cc4)nn(-c4cccc(F)c4)c3c2c1,.,-,-,-,.,-
COc1ccccc1CNC(=O)CSc1ccc(-c2sc(-c3ccccc3)nc2C)nn1,.,-,-,.,.,-
Cc1ccc(-c2nnc(SCC(=O)Nc3ccc4c(c3)oc3ccccc34)n2C)c(Cl)c1,?,-86.0,-,-,-,-
O=C(c1ccc(C(F)(F)F)cc1)C1CCCN(Cc2cccn2-c2ncccn2)C1 (centres undefined),-,?,?,?,-,?
CCOc1ccc(C(=O)C(CN2CCOCC2)c2ccccc2)cc1 (centres undefined),?,-99,?,6.5µM,-,26µM
COc1ccc(C(C(=O)c2ccccc2)c2ccccc2)cc1 (centres undefined),.,-82.3,-,.,.,.
COC(=O)c1sc2cccc(F)c2c1S(=O)(=O)N1CCN(c2cccc(C)c2)C(C)C1 (centres undefined),.,-,?,.,.,?
Cc1cccc(N2CCN(C(=O)c3cccc(N4C(=O)C5C6C=CC(C6)C5C4=O)c3)CC2C)c1 (centres undefined),?,-,-,-,-,?
Cc1cc(C)c(C(=O)OCc2csc(CC(=O)Nc3ccccc3C)n2)c(C)c1,?,-,?,.,-,.
CCOC(=O)C1(Cc2cccc(F)c2)CCN(Cc2c(C)nn(CC)c2C)CC1,13µM,?,?,.,-,.
CCOc1ccccc1CNC(=O)Cc1ccc(NC(=O)N2CCCCc3ccccc32)cc1,.,-,-,.,.,4.5µM
COc1ccccc1CNc1nc(NCCOc2ccccc2)c2sccc2n1,.,-,-,.,.,.
CC(C)(C)C(=O)Nc1sc(-c2ccccc2)cc1C(=O)O,-,-64.4,-,?,-,?
COc1ccc(OC)c(-c2csc(NC(=O)Cc3cc(OC)c(OC)c(OC)c3)n2)c1,11µM,-,?,?,-,-
CCOC(=O)c1c(C)n2c3c(cc(C)cc13)CCC2,10µM,?,-,?,-,-
CC(OCCN1CCCC1)(c1ccc(F)cc1)c1ccc(F)cc1,-,-,?,?,-,2µM
N#C/C(=C/c1ccc(O)c([N+](=O)[O-])c1)C(=O)Nc1ccccc1,-,?,?,2.51µM,-,-
Cn1nc(-c2ccc(C(=O)Nc3cccc(C(F)(F)F)c3)cc2)c2ccccc2c1=O,.,-,22µM,?,.,-
COc1ccccc1C1CCN(Cc2cccc3ccccc23)CC1,7.9µM,-,?,?,-,-
CCN(CC)CC(O)Cn1c2ccccc2c2ccccc21 (centres undefined),?,?,-,12.6µM,-,?
COc1ccc(C(=O)N2CCCC(c3cc(C(=O)Nc4ccccc4)no3)C2)cc1 (centres undefined),.,-73,-,.,.,.
Cc1cc(NC(=O)CSc2nnc(-c3ccccc3C)n2C)no1,-,-,-,-,-,-
O=C(Nc1cccc(S(=O)(=O)NC2=NCCCCC2)c1)c1cc(-c2ccccc2Cl)nc2ccccc12,?,-64,-,?,-,-
C#Cc1cccc(-n2nnc(C(=O)OC)c2-c2ccccc2)c1,-,-102,?,-,-,-
O=C(c1cnsn1)N1CCOc2ccc(C(O)C(c3ccccc3)c3ccccc3)cc2C1 (centres undefined),.,.,-,.,.,.
CCn1c(SCC(=O)NC(C)(C)C)nnc1-c1ccncc1,-,-,-,-,-,-
CCC(CC)C(=O)Nc1nc(-c2ccc3c(c2)CCN3C(=O)C2CC2)c(C)s1,?,-101.7,11.2µM,?,-,11.2µM

# Bioassay records: PubChem, National Center for Advancing Translational Sciences (NCATS)
